This is an account of results in PubChem BioAssay (Tox21).

Inconclusive results are not listed. Where a call stands in place of a potency, no number is given. Calls of active or inactive are those of the source. The call rests on the fitted dose curve; in most records, active means well fitted activation curve with a large enough effect in the signal ratio in the repeat runs, with a control signal flat (not every such curve was filed as active); inconclusive means weak or mixed curves; inactive means flat fitted curve, though single readings scatter; the % refers to the signal ratio.

The assay can be described thus: qHTS assay for small molecule activators of the heat shock response signaling pathway (AID 743210). Conditions: HeLa HSE-bla reporter, beta-lactamase ratio, 5 h; series mostly up to 62.6 µM. The source says:
U.S. Tox21 Program National Center for Advancing Translational Sciences [NCATS] NIH Chemical Genomics Center [NCGC] U.S. Environmental Protection Agency [EPA] National Institutes of Environmental Health Sciences [NIEHS] National Toxicology Program [NTP] U.S. Food and Drug Administration [FDA] Tox21 Assay Overview: Various chemicals, environmental and physiological stress conditions may lead to the activation of heat shock response/ unfolded protein response (HSR/UPR). There are three heat shock transcription factors (HSFs) (HSF-1, -2, and -4) mediating transcriptional regulation of the human HSR. To identify the compounds that activate HSR signaling, HSE-bla HeLa cell line (Invitrogen, Carlsbad, CA, USA) containing a beta-lactamase reporter gene under the control of the heat shock response elements was used to screen the Tox21 10K compound library.
Tox21 Assay Protocol Summary: The CellSensor HSE-bla HeLa cells (Invitrogen, Carlsbad, CA, USA) were dispensed at 1500 cells/6uL/well into 1536-well black wall/clear bottom plates using a Multidrop combi (Thermo Fisher Scientific, Waltham, MA) dispenser. After the assay plates were incubated at 37 C and 5% CO2 overnight, 23 nL of compounds dissolved in DMSO, positive controls or DMSO only was transferred to the assay plate by a Pintool station (Kalypsys, San Diego, CA). The plates were incubated at 37 C for 5 h. After 1 uL of LiveBLAzerTM B/G FRET substrate was added using a Flying Reagent Dispenser (Beckman Coulter, Indianapolis, IN, USA), the plates were incubated at room temperature for 2.5 h, and fluorescence intensity was measured by an Envision plate reader (PerkinElmer, Shelton, CT).
In general terms: qHTS replaces the single test concentration by a dilution series.
For the molecule `O=C(NC(Cc1cc(=O)[nH]c2ccccc12)C(=O)O)c1ccc(Cl)cc1` (stereo not given), the Potency result is “inactive”.

Regarding `Cc1ccc(N(CCO)CCO)cc1`, the Potency entry was “inactive”.

As to `O=C1NC(=O)c2cccc3cccc1c23`, the Potency entry is “inactive”. To `O=C(c1ccccc1)c1ccc(O)cc1` belongs “inactive”; to `C[C@H](CS)C(=O)N1CCC[C@H]1C(=O)O`, “inactive”.

Take `CSCC[C@H](NC(=O)[C@H](Cc1c[nH]c2ccccc12)NC(=O)CCNC(=O)OC(C)(C)C)C(=O)N[C@@H](CC(=O)O)C(=O)N[C@@H](Cc1ccccc1)C(N)=O`: the Potency entry is “inactive”.

Consider `CCCCCCC(CO)CCCC` (stereo not given), for which the Potency entry was “inactive”. As to `CCOC(=O)c1ccc(NC(=O)CN2CCCCC2)cc1`, the Potency result is “inactive”. To `CCCCCCCC(=O)OCCCCCC` belongs “inactive”. To `COc1cc(S(=O)(=O)Nc2ccccc2)c(OC)cc1N` belongs “inactive”; to `C[C@@H]1C[C@H]2[C@@H]3CCC4=CC(=O)C=C[C@]4(C)[C@@]3(F)[C@@H](O)C[C@]2(C)[C@@]1(O)C(=O)COP(=O)(O)O`, “inactive”; to `CC(C)(C(=O)c1cccnc1)c1cccnc1`, “inactive”. With `Cc1ccccc1S(N)(=O)=O`, the Potency result was “inactive”.

Regarding `Cc1c[nH]c2ccccc12`, the Potency result is “inactive”. Then `Nc1ccc(S(=O)(=O)NCc2ccccc2)cc1`, with “inactive”; and `Nc1ccc(NC(=O)c2ccc(N)cc2)cc1`, with “inactive”; and `Cc1cc(CCC(=O)OCCOCCOCCOC(=O)CCc2cc(C)c(O)c(C(C)(C)C)c2)cc(C(C)(C)C)c1O`, with “inactive”. To `CNC1CCCN(c2c(F)cc3c(=O)c(C(=O)O)cn(C4CC4)c3c2OC)C1` (stereo not given) belongs “inactive”; to `CC(=O)Oc1cccc(O)c1`, “inactive”; to `C/C(C=O)=C\c1ccccc1`, “inactive”. Then `O=P(O)(O)Oc1ccccc1`, with “inactive”. As to `CC(C)(C)C1(CCc2ccc(Cl)cc2)CO1` (stereo not given), the Potency result is “inactive”. In the case of `CC(CCc1ccc(O)cc1)NCCc1ccc(O)c(O)c1` (stereo not given), the Potency entry was “inactive”. On to `CC(=O)OC(C)C[N+](C)(C)C` (stereo not given), for which the Potency result is “inactive”. Then `CCC(CO)(CO)[N+](=O)[O-]`, with “inactive”; and `C1CCCCC1`, with “inactive”. To `O=C(O)/C=C/c1ccc(O)c(O)c1` belongs “inactive”; to `O=C(O)c1cccc(Oc2ccccc2)c1`, “inactive”; to `CC[C@H]1OC(=O)[C@H](C)[C@@H](O[C@H]2C[C@@](C)(OC)[C@@H](O)[C@H](C)O2)[C@H](C)[C@@H](O[C@@H]2O[C@H](C)C[C@H](N(C)C)[C@H]2O)[C@](C)(O)C[C@@H](C)C(=O)[C@H](C)[C@@H](O)[C@]1(C)O`, “inactive”.

On to `CC(=O)OCC1=C(C(=O)O)N2C(=O)[C@@H](NC(=O)CSc3ccncc3)[C@H]2SC1`, for which the Potency entry was “inactive”. Regarding `Cc1cccc2sc(N)nc12`, the Potency entry is “inactive”. `O=C(/C=C/c1ccc([N+](=O)[O-])cc1)c1ccccc1`: the Potency entry was “inactive”.

For the molecule `Nc1ccc(N=Nc2ccc(N)cc2)cc1`, the Potency result is “inactive”. `Cc1ccc2nc(N)[nH]c(=O)c2c1Sc1ccncc1`: the Potency result was “inactive”. Take `CC(C)(O)c1coc(S(=O)(=O)NC(=O)Nc2c3c(cc4c2CCC4)CCC3)c1`: the Potency entry was “inactive”.

For `COC(CC(C)CCCC(C)(C)O)OC` (stereo not given), the Potency entry is “inactive”.

As to `O=[N+]([O-])c1ccc2ncccc2c1`, the Potency entry was “inactive”. As for `COc1cc(NS(=O)(=O)c2ccc(N)cc2)nc(C)n1`, the Potency result was “inactive”. Then `Nc1nc(-c2ccc([N+](=O)[O-])cc2)cs1`, with “inactive”; and `CCCc1nc2c(C)cc(-c3nc4ccccc4n3C)cc2n1Cc1ccc(-c2ccccc2C(=O)O)cc1`, with “inactive”.
